From publication PMC7819943, “Rice protein-binding microarrays: a tool to detect cis-acting elements near promoter regions in rice” come the findings set out here.

The full ranking holds about 35,000 sequences; the median of “fluorescence intensity (a.u.)” is about 10,000, and the highest 2% start at about 52,000. The sample as a whole holds a higher share of the highest values than the screen did.

The target in this assay is T1, OsWOX13 (Oryza sativa, UniProt Q5QMM3 1-267).
T1 sequence: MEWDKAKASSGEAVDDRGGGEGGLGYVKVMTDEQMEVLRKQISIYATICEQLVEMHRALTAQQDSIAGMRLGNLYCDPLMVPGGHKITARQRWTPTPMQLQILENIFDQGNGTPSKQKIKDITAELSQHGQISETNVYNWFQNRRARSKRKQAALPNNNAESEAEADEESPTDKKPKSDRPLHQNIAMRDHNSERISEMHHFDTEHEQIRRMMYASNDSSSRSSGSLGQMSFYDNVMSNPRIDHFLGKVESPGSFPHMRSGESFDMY
The assay is described as follows: protein-binding microarray (RPBM); PBS, 2% BSA, 51.3 ng/ul salmon testes DNA, 50 uM zinc acetate, 200 nM TF, 25 C, 1 h; high values mean tight binding. The following applies: protein: recombinant; tags: N-terminal polyhistidine and DsRed monomer fusion (pET32a); label: CyDye5-dUTP incorporated in the synthesized complementary strand; 3' TTTTT single-stranded linker to array surface; dsDNA, one strand shown. In short, it runs like this: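 Binding signal is defined as the fluorescence intensity of each feature in arbitrary units, read on an Axon 4000B scanner. Transcription factors with N-terminal polyhistidine and DsRed fusions came from E. coli BL21-CodonPlus and were purified on Ni–NTA. They were incubated at 200 nM for 1 h at 25 °C on a custom Agilent array that had been made double-stranded with Cy5-dUTP, with 50 µM zinc acetate present, and the array was washed.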
For the sequence “ATCCATGTAAATTAACTCATCCAATGTGACAGCACGACGCCGGAGTCACCTAGTGCAG”, the binding signal is 8800 fluorescence intensity (a.u.).

For “TCGTGATGACAGTTTACTCTTTAAATGAGAGTAATTAACTCGGAGTCACCTAGTGCAG”, the binding signal was 17400 fluorescence intensity (a.u.). With “GTCATGTGATTGATGATTCAGCATCCCTTGAGGCTCAGTGCGGAGTCACCTAGTGCAG” the figure was 53600 fluorescence intensity (a.u.); with “ATTAATTAAAATCGCGCCCAATTAATCATTTAATCCATCCCGGAGTCACCTAGTGCAG”, 40700 fluorescence intensity (a.u.). As to “GTTAACTAATTAGGGCGTATGAACAAGTCATCGTGGCAGTCGGAGTCACCTAGTGCAG”, the binding signal was 23000 fluorescence intensity (a.u.). With “GATAATTGAGGGATTATTTTATGGATATACTAGATCTGCACGGAGTCACCTAGTGCAG” the figure was 52400 fluorescence intensity (a.u.); with “TCGTTGTAATAATTTGATTTCTTTTGCAGACGGTCTTTATCGGAGTCACCTAGTGCAG”, 5300 fluorescence intensity (a.u.). For the sequence “GTCATTGATTGATCAAGGGATCAATGCAAAACAACGCATTCGGAGTCACCTAGTGCAG”, the binding signal was 20300 fluorescence intensity (a.u.).

Turning to “GATAATGGTAGTGATTGGTTGAGGCTTGAGAGTAGATGTACGGAGTCACCTAGTGCAG”, the binding signal was 30600 fluorescence intensity (a.u.). As for “GGGAAGGCGGCGATTGATTTGATTTGACCAAGATTGGTCGCGGAGTCACCTAGTGCAG”, the binding signal is 28700 fluorescence intensity (a.u.).

Turning to “GCAGATTAGTCGTTAGTGGTGACAGAAACGGCAAAAGTGGCGGAGTCACCTAGTGCAG”, the binding signal was 6220 fluorescence intensity (a.u.). With “AATAAATCTATAATTTTATGATATTATGACTTAAATCTATCGGAGTCACCTAGTGCAG” the figure was 4790 fluorescence intensity (a.u.); with “AGATAGATTAATATATGATAAATCACTAATATCAAATTTACGGAGTCACCTAGTGCAG”, 5780 fluorescence intensity (a.u.); with “TTATTTGCATTGATTTAATAGGGTTTACTCTTGCTTTGCACGGAGTCACCTAGTGCAG”, 7870 fluorescence intensity (a.u.).

As for “TGTTGATTGTTGTGTTTAATTGGAGATTGACTATTGAATCCGGAGTCACCTAGTGCAG”, the binding signal was 60200 fluorescence intensity (a.u.).

On to “TTAAAATTGATTTTAGGGGATTTTCATCTGAGCTTATGTTCGGAGTCACCTAGTGCAG”, for which the binding signal was 55800 fluorescence intensity (a.u.). “TTTGATTTATATGCCATTGCCTTTGCTGAACAGAAAAGCTCGGAGTCACCTAGTGCAG”: the binding signal was 37600 fluorescence intensity (a.u.).

Regarding “AGATTAGATTTAGATTAGTCCTATGTGTCTCTTGCCGGGTCGGAGTCACCTAGTGCAG”, the binding signal is 19100 fluorescence intensity (a.u.).

Take “TTGATTAAATACAAAATTAATAGTCAAAGTTTTAAAAGTTCGGAGTCACCTAGTGCAG”: the binding signal is 18200 fluorescence intensity (a.u.). “CTTATGATTTTATTTAACCTGGTTTTGAAAGACAGGGGTTCGGAGTCACCTAGTGCAG”: the binding signal was 18100 fluorescence intensity (a.u.).

Take “GATCATTTCAGTGATTAATTTAATTGGAAAAGTAATTCAACGGAGTCACCTAGTGCAG”: the binding signal is 6700 fluorescence intensity (a.u.). For the sequence “GATTAATTAGGCTCAATATATTCATCTCGCGAATTAGTCCCGGAGTCACCTAGTGCAG”, the binding signal was 33000 fluorescence intensity (a.u.).

Regarding “AAGCTTCCTTTGATTGATCCGACTCCACCAAGAACACGATCGGAGTCACCTAGTGCAG”, the binding signal is 22000 fluorescence intensity (a.u.). Turning to “AATATATTGACATTGATATCTTATAAAGAGCCTATAGATACGGAGTCACCTAGTGCAG”, the binding signal was 5820 fluorescence intensity (a.u.). Regarding “TATTAAATTGACTATAGATGATTTGGAGCTAGTAATTGGCCGGAGTCACCTAGTGCAG”, the binding signal is 36800 fluorescence intensity (a.u.).

Take “GTTTAATATTTATAATTAATTTTCAAACATCCGATGTGATCGGAGTCACCTAGTGCAG”: the binding signal was 19000 fluorescence intensity (a.u.). For the sequence “ATTAGCGCATGATTAATTGATTATTAACTATTTTAAACTTCGGAGTCACCTAGTGCAG”, the binding signal is 27400 fluorescence intensity (a.u.). With “AATTGAGACTTCGGTAAAACTTAAGGGACTAAATTAACTACGGAGTCACCTAGTGCAG”, the binding signal was 52700 fluorescence intensity (a.u.). Turning to “TCTACTAATTTAAAGTTGCAGTGTTCCTCCTCCCTCCTACCGGAGTCACCTAGTGCAG”, the binding signal was 10700 fluorescence intensity (a.u.). With “GTCCTACATATGCTAAATTGGCAATATGTAAAGATTTACTCGGAGTCACCTAGTGCAG” the figure was 4980 fluorescence intensity (a.u.). For the sequence “ATTGATTGTAGCCAAAATAAATTTTACTAAATTTTGCCAACGGAGTCACCTAGTGCAG”, the binding signal was 32500 fluorescence intensity (a.u.). “TCATATGATTAGGATATATCACATCTCATTATATTATATGCGGAGTCACCTAGTGCAG”: the binding signal is 17800 fluorescence intensity (a.u.).

Turning to “GGAATTAATTAATGAATCACGTAGGCTACCTGGGTTGAAGCGGAGTCACCTAGTGCAG”, the binding signal is 45800 fluorescence intensity (a.u.).

On to “CCTAATTAATCCATAGCACATGTTTACTGTAGCGTCACATCGGAGTCACCTAGTGCAG”, for which the binding signal is 12400 fluorescence intensity (a.u.). As to “GAGCCTAATTAATTCGTGATTAGCCTAATGACGGATTAATCGGAGTCACCTAGTGCAG”, the binding signal was 57400 fluorescence intensity (a.u.). Take “TGAAGATTGATGAGATGGACGGTACCATTGCCGATGCTGTCGGAGTCACCTAGTGCAG”: the binding signal is 56700 fluorescence intensity (a.u.). With “TCGTGATTAGAATCTTAATCTCTAGCCTGTCTTTGCTTGCCGGAGTCACCTAGTGCAG” the figure was 56200 fluorescence intensity (a.u.).

For the sequence “TAGGAGATTATATTTAAATTAACTTTAAAGAGAAATCTTGCGGAGTCACCTAGTGCAG”, the binding signal is 11600 fluorescence intensity (a.u.). With “AGTTACTAATTGATTCAGATGCATGGCAGTATAATTGTCTCGGAGTCACCTAGTGCAG” the figure was 44900 fluorescence intensity (a.u.); with “ATTAATTATCAGTGAGCACAAGCCTGGCATGTAAATCATGCGGAGTCACCTAGTGCAG”, 24800 fluorescence intensity (a.u.); with “TGCGAAATTTAGCGTGAGAAATTAAGTGATTGATTGAGAGCGGAGTCACCTAGTGCAG”, 26900 fluorescence intensity (a.u.). With “GTAATTGCGGCCCATTAACCTAAATGGGCCGATCGAGTGGCGGAGTCACCTAGTGCAG” the figure was 4580 fluorescence intensity (a.u.).
